Among the data in PubChem BioAssay (NCI) are growth values, retold here.

What all share (assay): NCI-60 one-dose screen, 48 h (100 = growth as untreated, 0 = no growth, -100 = all killed)
Common to all, as to settings: 10 µM unless noted

Assay [1] concerns SR leukemia.
The subject of assay [2] is RPMI-8226 leukemia.
Assay [3] relates to OVCAR-8 ovarian.
The subject of assay [4] is OVCAR-5 ovarian.
For assay [5], the system named is OVCAR-4 ovarian.
Assay [6] relates to SK-OV-3 ovarian.
Assay [7] concerns OVCAR-3 ovarian.
Assay [8] deals with HS 578T breast.
The subject of assay [9] is NCI/ADR-RES ovarian.
Assay [10] concerns IGROV1 ovarian.

Molecules are shown by their SMILES. This is part of a sample that, as a whole, favours compounds with a hit. Of some 83,000 tested, about 20% had one in any assay.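 96-well plates, one dose, 48 hours. Percent growth reported; active if below 10.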 A number with no mark means an inactive call. Activity calls are given as the source filed them.

Regarding `CC1(C)CC[C@]2(C(=O)O)CC[C@]3(C)C(=CC[C@@H]4[C@@]5(C)C/C(=C/O)C(=O)C(C)(C)[C@@H]5CC[C@]43C)[C@@H]2C1`, the growth in [1] is 36.3%; in [2] it was 13.2%; in assay [3], 29.3%; in assay [4], 81.4%; in assay [5] it was 63%; in assay [6], 89.8%. Besides, the growth was 21% in assay [7], 74.1% in assay [8] and 38.8% in assay [9].
Take `N#C/C(=C/c1ccc([N+](=O)[O-])cc1)n1nnc2cc(F)c(F)cc21`: the growth in assay [1] is 2.33% (active); in assay [2], -18.7% (active); in assay [3], 37.5%; in [5] it was 86.5%; in assay [6], 116%; in assay [10], 73.6%. Moreover, the growth in assay [7] was 30.6%; in [8], 80.6%; in assay [9], 76.2%.
Consider `CCc1n(Cc2ccc3ccccc3c2)cc[n+]1Cc1ccc2ccccc2c1`, for which the growth in assay [1] is -28% (active); in assay [2], -23.1% (active); in assay [3], -4.85% (active); in assay [4], 8.92% (active); in assay [5], 2.44% (active); in [6], 9.89% (active). The values for the growth in [8] and in assay [9] were 4.38% (active) and 92.5%, respectively.
In the case of `O=C(O)/C(=C\c1ccc(Cl)cc1)c1ccc(Cl)cc1`, the growth in assay [1] was 96.8%; in assay [2], 100%; in assay [3], 96.3%; in [4], 74.1%; in assay [5], 90.5%; in [6], 111%. Further, the growth was 101% in [7], 78% in assay [8] and 90.1% in [9].
Regarding `C=C1C(=O)O[C@H]2[C@H]1CC/C(COC(=O)NCc1cc[nH]c1)=C\CC[C@@]1(C)O[C@@H]21`, the growth is 4.94% (active) in [1]; 30.2% in [2]; 70.8% in [3]; 50.5% in assay [4]; 57.1% in assay [5]; 75.7% in [6]. In addition, the growth in assay [7] was 16.6%; in [9] it was 90.6%.
On to `O=[N+]([O-])C1C(c2ccccc2)C12c1ccccc1-c1ccccc12` (configuration not stated), for which the growth is -14.8% (active) in assay [1]; -17.3% (active) in assay [2]; -28% (active) in assay [3]; 57.2% in [5]; 2.18% (active) in [6]; 20.5% in [10]. In addition, the growth in assay [7] is -31.2% (active); in [8], 38.6%; in [9] it was -27.4% (active).
`CO[C@]12C=C/C(=C(/C(=O)OCc3cccnc3)C(=O)CCCCCCCC[C@@]3(OC)C=C/C(=C(/C(=O)OCc4cccnc4)C(=O)CCCCCCCC1)O3)O2`: the growth in assay [1] is -9.1% (active); in assay [2], -9.22% (active); in assay [3] it was 19.9%; in [5], 11%; in assay [6] it was 57.4%; in assay [10], 2.68% (active). For the same compound, the growth in assay [7] is -19.3% (active); in [8] it was 37%; in assay [9] it was 36.3%.
As to `O=C(CSc1nc(-c2ccccc2)[nH]c1S(=O)(=O)c1ccccc1)NC1CC1`, the growth was 92.1% in assay [1]; 90.1% in assay [2]; 97.2% in assay [3]; 95% in [5]; 13.4% in assay [6]; 107% in assay [10]. The values for the growth in [7], in assay [8] and in [9] were 102%, 99.2% and 83.1%, respectively.
Consider `Cc1nnc(NC(=O)c2nc(S(=O)(=O)Cc3ccc(F)cc3)ncc2Cl)s1`, for which the growth in assay [1] was 1.43% (active); in assay [2], 37%; in assay [3] it was 56.4%; in assay [5] it was 101%; in [6] it was 101%; in assay [10], 91.1%. In addition, the growth is 21.8% in assay [7] and 93% in assay [9].
For the compound `CN(C)CCNC(=O)c1cccc(-c2cnc3ccc(-c4ccc5c(c4)OCO5)nn23)c1`, the growth was -2.23% (active) in assay [1]; 75.8% in assay [2]; 88.6% in assay [3]; 67.2% in assay [5]; 61.1% in assay [6]; 30.6% in [10]. Also, the growth in assay [7] was 76.9%; in assay [8], 80.1%; in [9], 85.8%.
Take `COc1cc(/C=C/C(=O)c2cccc(Nc3nc(Nc4ccccc4)nc(Nc4ccccc4)n3)c2)cc(OC)c1OC`: the growth in assay [1] is 22.4%; in assay [2] it was -63.1% (active); in assay [3], 27.2%; in assay [5], 67.4%; in [6], 90.3%; in assay [10], 37.3%. Also, the figures for the growth in assay [7] and in [8] were 44.9% and 50.3%, respectively.
As for `CC1(c2ccccc2O)NN=C(/N=C/c2cccc([N+](=O)[O-])c2)N1C(Cc1c[nH]c2ccccc12)C(=O)O` (configuration not stated), the growth is 87.7% in [1]; 81.3% in [2]; 88.7% in assay [3]; 90.2% in assay [5]; 61.3% in assay [6]; 62% in assay [10]. The growth in assay [7] was 95%; in assay [8], 95.8%.
`CC(=O)[C@@H]1CCC=C2CC[C@]3(C)[C@@H](CC[C@@H]4[C@@]5(C)CCCNC(C)(C)[C@@H]5CC[C@]43C)[C@H]21`: the growth in assay [1] is -45.2% (active); in assay [2], -49.2% (active); in assay [3], -84.4% (active); in assay [5], -67.5% (active); in assay [6], 93%; in [10], -94.2% (active). Also, the growth was -93.3% (active) in assay [7], -30.9% (active) in [8] and -52.2% (active) in assay [9].
